GLS inh: qHTS for Inhibitors of Glutaminase (GLS); Glutaminase kidney isoform, mitochondrial (Homo sapiens), O94925; GLS enzymatic activity, qHTS titration; Potency, µM (doses to about 45.5 µM), inactives show top-dose activity change, negative = inhibition, most hits filed as inhibitors; 410,000 compounds, 0.21% hits; further: on the % scale 0 is the no-effect control and ±100 the full control effect
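Assay buffer: 45 mM KH2PO4 pH 8.2, 0.02% Tween-20. hKGA acts on L-glutamine (1 mM solution added); product glutamate is reported by an oxidase/peroxidase Amplex Red coupling, with fluorescence taken at baseline and 30 min.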
BAZ2B inh: qHTS Assay for Inhibitors of BAZ2B; Bromodomain adjacent to zinc finger domain protein 2B (Homo sapiens), Q9UIF8; AlphaScreen BAZ2B-H3K14Ac peptide displacement; Potency, µM (doses to about 114 µM), for the others: at the highest dose activity change, negative = inhibition, usual class: inhibitors; 360,000 compounds, 4.4% hits; AID 504333, 2011; further: on the % scale 0 is the no-effect control and ±100 the full control effect; nearly all actives have a fitted effect of over 60% in size
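Protein-peptide AlphaScreen: BAZ2B 50 nM, b-H3K14Ac 50 nM, 1x PBS pH 7.4 + 0.01% Tween-20. Preincubation 30 min RT; cpd 30 min RT (top 110 uM); beads 20 min RT, light-protected.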
JMJD2A Tudor: qHTS Assay for Inhibitors of JMJD2A-Tudor Domain; 390,000 compounds, 4.4% hits; Potency, µM (series often up to 114 µM), for the others: at the top dose activity change, negative = inhibition, actives largely listed as inhibitors; AlphaScreen JMJD2A-Tudor / H3K4me3 peptide binding; AID 504339, 2011; further: on the % scale 0 is the no-effect control and ±100 the full control effect; nearly all actives have a fitted effect of over 50% in size
L3MBTL1 inh-1: qHTS Assay for the Inhibitors of L3MBTL1; AlphaScreen L3MBTL1–H3K9me1 peptide binding; Potency, µM (titrated, usually from 57.1 µM), without a hit: at the top dose activity, negative = inhibition, actives largely listed as inhibitors; Lethal(3)malignant brain tumor-like protein 1 (Homo sapiens), Q9Y468; 230,000 compounds, 0.66% hits; further: on the % scale 0 is the no-effect control and ±100 the full control effect; nearly all actives have a fitted effect of over 60% in size
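L3MBTL1 50 nM + b-AHA-H3(1-15)K9me1 75 nM, 30 min RT; compound added, 30 min RT; streptavidin donor/Ni-chelate acceptor beads 10 ug/mL each final, 30 min RT dark; AlphaScreen read.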
HP1b chromo inh: HTS for Inhibitors of HP1-beta Chromodomain Interactions with Methylated Histone Tails; Chromobox protein homolog 1 (Homo sapiens), P83916; AlphaScreen HP1-beta / biotin-H3K9me3 peptide binding; Potency, µM (top dose mostly 114 µM), for inactives: at the top dose activity change, negative = inhibition, usual class: inhibitors; 390,000 compounds, 0.56% hits; further: nearly all actives have a fitted effect of over 70% in size
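HP1-beta protein (50 nM final) preincubated 30 min at room temperature with biotinylated H3(1-18)K9me3 peptide (50 nM) in PBS pH 7.4, 0.01% Tween-20, then compound added for 30 min. AlphaScreen streptavidin donor/nickel chelate acceptor beads (10 ug/mL final), 30 min dark, luminescence read.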
G9a block: qHTS Assay for Inhibitors of Histone Lysine Methyltransferase G9a | G9a H3K9 monomethylation, AlphaScreen, 2 h | Potency, µM (top dose mostly 102 µM), inactives show at the highest dose activity, negative = inhibition, actives largely listed as inhibitors | 350,000 compounds, 8.8% hits; further: on the % scale 0 is the no-effect control and ±100 the full control effect; nearly all actives have a fitted effect of over 75% in size
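AlphaScreen detection with an anti-monomethyl H3K9 antibody quantified product after a 2 h room-temperature reaction containing 500 nM biotinylated H3K9 peptide, 20 µM SAM and 20 nM enzyme, which had been preincubated 15 min with compound.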
L3MBTL1 inh-2: qHTS Assay for the Inhibitors of L3MBTL1: Hit Validation. shares compounds with L3MBTL1 inh-1. L3MBTL1 methyl-lysine binding inhibition, biochemical qHTS. Potency, µM, actives largely listed as inhibitors. 500 compounds, 91% hits; further: nearly all actives have a fitted effect of over 70% in size
L3MBTL1 ctr: qHTS Assay for the Inhibitors of L3MBTL1: Hit Validationin AlphaScreen Counterscreen; shares compounds with L3MBTL1 inh-1; AlphaScreen counterscreen, signal inhibition; Potency, µM (highest dose often 57.1 µM), for the others: top-dose activity change, negative = inhibition, actives largely listed as inhibitors; 500 tested, under 10 active; AID 602224, 2012; further: 0% is about no effect
* hit, by the source's call; [ ] = another dose, or the depositor's remark. This is a sample that favours compounds with a hit; in the whole collection about 10% have one here. The call rests on the fitted dose curve; in most records, active means well fitted curve in the direction sought with a large enough effect; inconclusive means small, poorly fitted or top-dose-only effect, or another doubt; inactive means no such curve, though single readings can be large; an effect the other way counts as inactive or inconclusive. Potency means the concentration at half of the fitted maximal effect.

For COc1cc(-c2nc(-c3cccc(Cl)c3)c(-c3ccccc3)[nH]2)cc(OC)c1OC the results were GLS inh 7%, BAZ2B inh -5%, JMJD2A Tudor -8%, HP1b chromo inh 50% and G9a block 3%[59 µM].
For O=C(Nc1ccc(S(=O)(=O)N2CCCCC2c2cccnc2)cc1)c1ccc(F)cc1 (configuration not stated) the results were GLS inh -6%, BAZ2B inh -14%, JMJD2A Tudor -16%, HP1b chromo inh 53%[57 µM] and G9a block 1%[59 µM].
`COc1cc(/C=C2\SC(=Nc3ccc(Cl)c(C(=O)O)c3)NC2=O)c(Br)c(Br)c1O` gave GLS inh inconclusive, BAZ2B inh 45µM*, JMJD2A Tudor 79µM*, L3MBTL1 inh-1 32µM*, HP1b chromo inh inconclusive, G9a block 32µM*, L3MBTL1 inh-2 3* and L3MBTL1 ctr inconclusive.
COc1ccc(OC)c(-c2noc(N3CCN(c4cc(C)ccc4C)CC3)n2)c1 was read as GLS inh 4%, BAZ2B inh -16%, JMJD2A Tudor -22%, HP1b chromo inh 8% and G9a block -2%[59 µM].
Screening CCN(CC)Cc1c(NC(=O)c2ccccc2)sc(C)c1C returned GLS inh 0%, BAZ2B inh -22%, JMJD2A Tudor -32%, HP1b chromo inh 8% and G9a block inconclusive.
O=C1CCCC2=C1C(c1ccc(O)c(O)c1)c1c(ccc3ncccc13)N2 (configuration not stated) was read as GLS inh inconclusive, BAZ2B inh 45µM*, JMJD2A Tudor -19%[11.4 µM], L3MBTL1 inh-1 2µM*, HP1b chromo inh inconclusive, G9a block 3.5µM*, L3MBTL1 inh-2 21* and L3MBTL1 ctr 14%.
For CCOC(=O)C1CCN(C(=O)Cc2ccc(OC)c(OC)c2)CC1 the results were GLS inh 10%, BAZ2B inh inconclusive, JMJD2A Tudor -20%, L3MBTL1 inh-1 -6%, HP1b chromo inh 18% and G9a block 12%[12.7 µM].
Screening Oc1c(C(Nc2cccc(C(F)(F)F)c2)c2ccncc2)ccc2cccnc12 (configuration not stated) returned GLS inh -33%, BAZ2B inh 20µM*, JMJD2A Tudor 32µM*, L3MBTL1 inh-1 22µM*, HP1b chromo inh 0%, G9a block 28µM*, L3MBTL1 inh-2 21* and L3MBTL1 ctr -65%.
`CC(=O)N1CCN(c2ccc(NCc3ccc4c(c3)OCO4)cc2)CC1` gave GLS inh 51%, BAZ2B inh inconclusive, JMJD2A Tudor inconclusive, L3MBTL1 inh-1 -7%, HP1b chromo inh -21% and G9a block inconclusive.
`Cc1ccc(/C=C/C(=O)NCc2ccccn2)o1` gave GLS inh inconclusive, BAZ2B inh 45µM*, JMJD2A Tudor 50µM*, L3MBTL1 inh-1 32µM*, HP1b chromo inh inconclusive, G9a block inconclusive, L3MBTL1 inh-2 7.5* and L3MBTL1 ctr -4%.
S=c1[nH]nc(COc2ccccc2)n1-c1ccc(Cl)cc1 was read as GLS inh 2%, JMJD2A Tudor -29% and HP1b chromo inh 22%.
COc1cc(NC(=O)CN2Cc3ccccc3C2=O)cc(OC)c1OC was read as GLS inh 6%, BAZ2B inh 4%, JMJD2A Tudor 2%, HP1b chromo inh 25% and G9a block 2%[59 µM].
`O=C(O)c1cc(Cl)c2c(c1)[C@@H]1C=CC[C@@H]1[C@H](c1ccc(S(=O)(=O)N3CCOCC3)cc1)N2` gave GLS inh 13µM*, BAZ2B inh 50µM*, JMJD2A Tudor 79µM*, L3MBTL1 inh-1 22µM*, HP1b chromo inh -22%, G9a block 22µM*, L3MBTL1 inh-2 27* and L3MBTL1 ctr inconclusive.
COc1ccc(S(=O)(=O)/N=C2/NC(=O)/C(=C/c3ccco3)S2)cc1 was read as GLS inh 5%, BAZ2B inh inconclusive, JMJD2A Tudor inconclusive, L3MBTL1 inh-1 35µM*, HP1b chromo inh 12%, G9a block inconclusive, L3MBTL1 inh-2 19* and L3MBTL1 ctr -1%.
Cc1ccc(NC(=O)CN2C(=O)S/C(=C/c3ccc(-c4cccc(C(=O)O)c4)o3)C2=O)cc1 was read as GLS inh inconclusive, BAZ2B inh 16µM*, JMJD2A Tudor 45µM*, L3MBTL1 inh-1 35µM*, HP1b chromo inh inconclusive, L3MBTL1 inh-2 27* and L3MBTL1 ctr 2%.
Screening COC(=O)/C(C#N)=C/c1ccc(OC(=O)c2ccccn2)cc1 returned GLS inh 10%, BAZ2B inh 7.1µM*, JMJD2A Tudor 8.9µM*, L3MBTL1 inh-1 16µM*, HP1b chromo inh 44%, G9a block 7.9µM*, L3MBTL1 inh-2 inconclusive and L3MBTL1 ctr 0%.
O=C(O)/C=C\C(=O)Nc1ccc(N2CCN(c3ccc(Cl)c(Cl)c3)CC2)cc1 was read as GLS inh 27%, BAZ2B inh 32µM*, JMJD2A Tudor 40µM*, L3MBTL1 inh-1 25µM*, HP1b chromo inh inconclusive, G9a block 32µM*, L3MBTL1 inh-2 13* and L3MBTL1 ctr inconclusive.
`Cc1ccc(S(=O)(=O)NC(=O)c2cc(C)n(-c3ccccc3)c2C)cc1` gave GLS inh 10%, BAZ2B inh -4%, JMJD2A Tudor -15%, L3MBTL1 inh-1 6%, HP1b chromo inh 15% and G9a block inconclusive.
For Cc1ccc(-c2cc(C(=O)O)c3cc(Br)ccc3n2)o1 the results were GLS inh -13%, BAZ2B inh 56µM*, JMJD2A Tudor 25µM*, L3MBTL1 inh-1 32µM*, HP1b chromo inh -25%, G9a block 1.3µM*, L3MBTL1 inh-2 21* and L3MBTL1 ctr -5%.

Source: PubChem BioAssay
